This is part of a sample that, as a whole, favours compounds with a hit. Of some 79,000 tested, about 15% had one in any assay. Active and inactive are the calls of the source. No stated cut-off is given here; in the data, active means growth inhibition above about 70%; inactive means the rest.
Key:
[1] = NCI Yeast Anticancer Drug Screen. Data for the rad52 strain (AID 147);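 further: 0% = growth of vehicle-treated control cultures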; settings: S. cerevisiae rad52 mutant growth inhibition, hits give high values
Procedure, shortened: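 Inhibition of yeast growth, referenced to vehicle controls, was the measured output for a strain with defective DNA damage repair.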

[2] = NCI Yeast Anticancer Drug Screen. Data for the wt1 strain (AID 149);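 further: 0% = growth of vehicle-treated wt1 cultures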; settings: S. cerevisiae wt1 strain (SPY 50644) growth inhibition, hits give high values
Procedure, shortened: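 Yeast wt1 strain exposed to compounds; growth inhibition measured relative to vehicle-treated controls.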

[3] = NCI Yeast Anticancer Drug Screen. Data for the rad50EPP+ strain (AID 151);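 further: 0% = growth of vehicle-treated control cultures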; settings: S. cerevisiae rad50 mutant strain, hits give high values
Procedure, shortened: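 Genetically defined yeast (rad50EPP+, DNA damage repair alteration) is grown with compound, and inhibition of growth is expressed relative to vehicle-treated controls.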

[4] = NCI Yeast Anticancer Drug Screen. Data for the mgt1 strain (AID 153); settings: S. cerevisiae mgt1 mutant growth inhibition, hits give high values
Procedure, shortened: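 In the mgt1 strain, test compounds were added and growth inhibition was determined relative to vehicle-treated controls.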

[5] = NCI Yeast Anticancer Drug Screen. Data for the rad50 strain (AID 155);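 further: 0% = growth of vehicle-only cultures of the same strain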; settings: S. cerevisiae rad50 strain growth inhibition, hits give high values
Procedure, shortened: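 Yeast carrying a defined DNA repair defect were exposed to test compounds, and growth was compared with vehicle-treated controls to give percent inhibition.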

[6] = NCI Yeast Anticancer Drug Screen. Data for the mec2-1 strain (AID 157); settings: S. cerevisiae mec2-1 strain, hits give high values
Procedure, shortened: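 Each compound was tested on mec2-1 yeast, a strain altered in DNA damage repair or cell cycle control. Growth inhibition is reported relative to vehicle.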

[7] = NCI Yeast Anticancer Drug Screen. Data for the rad14 strain (AID 159);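 further: 0% = growth of vehicle-treated control cultures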; settings: S. cerevisiae rad14 strain growth inhibition, hits give high values
Procedure, shortened: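 Yeast cells carrying a defined DNA-repair defect were exposed to compounds, and growth inhibition was calculated relative to vehicle-treated control cultures.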

[8] = NCI Yeast Anticancer Drug Screen. Data for the sgs1 mgt1 strain (AID 161);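 further: 0% = growth of cultures given vehicle only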; settings: S. cerevisiae sgs1 mgt1 strain, hits give high values
Procedure, shortened: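 Test agents were incubated with a DNA-repair-mutant yeast strain. Growth was then read and compared against vehicle-treated controls.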

[9] = NCI Yeast Anticancer Drug Screen. Data for the CLN2oe strain (AID 163);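 further: 0% = growth of vehicle-only control cultures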; settings: S. cerevisiae CLN2oe strain, hits give high values
Procedure, shortened: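 First, the altered yeast strain was treated with each compound; second, its growth was measured; finally, inhibition was derived by comparison with vehicle controls.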

[10] = NCI Yeast Anticancer Drug Screen. Data for the cln2 rad14 strain (AID 165);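 further: 0% = growth equal to vehicle treated cultures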; settings: S. cerevisiae cln2 rad14 strain, hits give high values
Procedure, shortened: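 Test compounds were added to cln2 rad14 yeast cultures; inhibition of growth was then determined by comparison with vehicle treatment.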

[11] = NCI Yeast Anticancer Drug Screen. Data for the bub3 strain (AID 167); settings: S. cerevisiae bub3 mutant strain, hits give high values
Procedure, shortened: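 Compounds were applied to a genetically altered yeast strain carrying a cell-cycle control defect. Growth inhibition was scored against vehicle-treated controls.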

[12] = NCI Yeast Anticancer Drug Screen. Data for the wt2 strain (AID 169);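 further: 0% = growth of vehicle-treated yeast cultures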; settings: S. cerevisiae wt2 strain growth inhibition, hits give high values
Procedure, shortened: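 The panel's yeast strains carry defined changes in DNA repair or cell cycle genes. Each strain is grown with compound, and growth loss is scored relative to vehicle.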

[13] = NCI Yeast Anticancer Drug Screen. Data for the mlh1 strain (AID 171);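 further: 0% = growth of vehicle-treated control cultures of the same strain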; settings: S. cerevisiae mlh1 strain growth inhibition, hits give high values
Procedure, shortened: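 Inhibition values reflect reduced yeast growth in the presence of compound, referenced to vehicle controls, using a strain chosen for its alteration in DNA repair or cell cycle control.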

[14] = NCI Yeast Anticancer Drug Screen. Data for the sgs1 strain (AID 173);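 further: 0% = growth of vehicle-only control cultures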; settings: S. cerevisiae sgs1 mutant, hits give high values
Procedure, shortened: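 Vehicle-treated cultures served as reference for growth inhibition of a yeast strain altered in DNA damage repair or cell cycle control after compound exposure.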

[15] = NCI Yeast Anticancer Drug Screen. Data for the mlh1 rad18 strain (AID 175); settings: S. cerevisiae mlh1 rad18 strain growth inhibition, hits give high values
Procedure, shortened: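 Inhibition values reflect reduced growth of mutant yeast versus vehicle-treated controls following compound exposure; the mutations affect DNA damage repair.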

[16] = NCI Yeast Anticancer Drug Screen. Data for the rad18 strain (AID 177); settings: S. cerevisiae rad18 mutant growth inhibition, hits give high values
Procedure, shortened: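 Steps: expose repair-mutant yeast to compound; measure growth; express as inhibition relative to vehicle control.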

[17] = at 5.0 µM (retest, dose inferred, filed as 0.5)
[18] = at 50.0 µM (retest, dose inferred, filed as 5.0)

Measured: growth inhibition

N=C1N=Nc2nc(C3(c4nc5n(c4O)C(=N)N=N5)Cc4ccccc4C3=O)c(O)n21 (stereo not drawn)
active: [4]; at 33.0 µM 90% | [4]; at 100.0 µM 99% | [5]; at 50.0 µM 82.2% | [5]; at 100.0 µM 94% | [6]; at 100.0 µM 87% | [7]; at 33.0 µM 94% | [7]; at 100.0 µM 99% | [8]; [18] 70% | [11]; at 50.0 µM 85.5% | [11]; at 100.0 µM 86% | [12]; at 100.0 µM 89% | [13]; at 100.0 µM 95% | [14]; at 33.0 µM 74% | [14]; at 100.0 µM 95% | [15]; at 50.0 µM 92.7% | [16]; at 33.0 µM 75% | [16]; at 100.0 µM 96%
inactive: [1]; at 1.2 µM -1% | [1]; at 3.7 µM 1% | [1]; at 11.0 µM 5% | [1]; at 33.0 µM 18% | [1]; at 100.0 µM 69% | [2]; at 1.2 µM 3% | [2]; at 3.7 µM 7% | [2]; at 11.0 µM 11% | [2]; at 33.0 µM 23% | [2]; at 100.0 µM 67% | [3]; at 1.2 µM -2% | [3]; at 3.7 µM 0% | [3]; at 11.0 µM -1% | [3]; at 33.0 µM -1% | [3]; at 100.0 µM 3% | [4]; at 1.2 µM 5% | [4]; at 3.7 µM 7% | [4]; at 11.0 µM 22% | [5]; at 1.2 µM -9% | [5]; at 3.7 µM 34% | [5]; [17] 4% | [5]; at 11.0 µM -3% | [5]; at 33.0 µM 66% | [5]; [18] 38% | [6]; at 1.2 µM 2% | [6]; at 3.7 µM 4% | [6]; [17] 4% | [6]; at 11.0 µM 12% | [6]; at 33.0 µM 30% | [6]; [18] 28% | [6]; at 50.0 µM 59.1% | [7]; at 1.2 µM 7% | [7]; at 3.7 µM 21% | [7]; at 11.0 µM 48% | [8]; [17] 7% | [8]; at 50.0 µM 67% | [9]; at 1.2 µM 1% | [9]; at 3.7 µM 8% | [9]; at 11.0 µM 15% | [9]; at 33.0 µM 9% | [9]; at 100.0 µM 8% | [10]; [17] 13% | [10]; [18] 10% | [10]; at 50.0 µM 23.2% | [11]; at 1.2 µM 4% | [11]; at 3.7 µM 6% | [11]; [17] 0% | [11]; at 11.0 µM 9% | [11]; at 33.0 µM 45% | [11]; [18] 42% | [12]; at 1.2 µM 4% | [12]; at 3.7 µM 16% | [12]; at 11.0 µM 11% | [12]; at 33.0 µM 32% | [13]; at 1.2 µM 1% | [13]; at 3.7 µM 5% | [13]; at 11.0 µM 14% | [13]; at 33.0 µM 68% | [14]; at 1.2 µM 4% | [14]; at 3.7 µM 10% | [14]; at 11.0 µM 21% | [15]; [17] -63% | [15]; [18] 57% | [16]; at 1.2 µM 3% | [16]; at 3.7 µM 11% | [16]; at 11.0 µM 23%

Reference: PubChem BioAssay (NCI)
